According to PubChem BioAssay (Tox21):
Where “and” joins values, the source holds several entries; their conditions need not be identical. Identical values can stand only once. Results filed as inconclusive are left out. Where a call stands in place of a potency, no number is given. More than one record can exist for a structure, and the calls need not agree. Calls of active or inactive are those of the source. Calls come from the whole dose curve; as a rule, active = well fitted cell-killing curve with a large enough effect in the repeat runs; inconclusive = weak or mixed curves, or effect the other way; inactive = flat fitted curve, though single readings scatter.

experiment: qHTS assay to identify small molecule antagonists of the estrogen receptor alpha (ER-alpha) signaling pathway using the BG1 cell line in the presence of 0.1 nM 17-beta-estradiol - cell viability counter screen (AID 1259241); settings: VM7Luc4E2 (BG1) viability, CellTiter-Fluor protease, 22 h, 0.1 nM estradiol agonist added; series mostly up to 92.4 µM; activity change, negative = cytotoxicity: at the top concentration; note: nearly all actives have a fitted effect of over 40% in size
How it was run: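 VM7Luc4E2 cells (endogenous ER-alpha, 4×ERE-luciferase), hormone-starved 5 days in charcoal-stripped FBS, were treated with compounds plus 0.1 nM 17beta-estradiol for 22 hr at 37C; viability read in same wells as CellTiter-Fluor live-cell protease fluorescence.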
Potency is the fitted concentration of half-maximal effect.

Structure (SMILES)	Potency
NCc1cccc(CN)c1	inactive
OCC1CCCO1 (configuration not stated)	inactive
O=S(=O)(O)CCS	inactive
Cc1ccc(C(=O)O)o1	inactive
OC[C@@H](O)[C@H](O)[C@H](O)[C@@H](O)CO	inactive
CCOC(=O)/C=C\C(=O)OCC	inactive
CC1=CC[C@H]2C[C@@H]1C2(C)C	inactive
O=C(c1ccc(O)cc1)c1ccc(O)cc1O	inactive
CC(C)NCC(O)COc1cccc2ccccc12 (configuration not stated)	inactive
CCCCCCOC(C)=O	inactive
CC(C)n1c(/C=C/[C@@H](O)C[C@@H](O)CC(=O)O)c(-c2ccc(F)cc2)c2ccccc21	inactive
Cn1c([N+](=O)[O-])cnc1COC(N)=O	inactive
Oc1c(Cl)cc(Cl)c(Cl)c1Cl	inactive
C=C(C)C(=O)OCC(CC)(COC(=O)C(=C)C)COC(=O)C(=C)C	inactive
CN(C)c1ccc(C(=N)c2ccc(N(C)C)cc2)cc1	18.6 µM (active)
CCCCCCC(C)(C)S	inactive
Clc1ccc(Cl)c(Cl)c1Cl	inactive
CNC[C@H](O)[C@@H](O)[C@H](O)[C@H](O)CO	inactive
C=C(C)C(=O)OCCC[Si](OC)(OC)OC	inactive

experiment: qHTS assay to identify small molecule antagonists of the androgen receptor (AR) signaling pathway using the MDA cell line in the presence of 0.5 nM R1881 - cell viability counter screen (AID 1259242); settings: MDA-kb2 viability, CellTiter-Fluor protease fluorescence, 16 h; series mostly up to 92.4 µM; viability change, negative = cytotoxic: at the top concentration; note: nearly all actives have a fitted effect of over 45% in size
How it was run: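 Cells seeded at 3,000/well and allowed 5 hr at 37C, 0% CO2 before compound transfer and R1881 (0.5 nM final) addition; 16 hr later, live-cell protease fluorescence indicated cytotoxicity.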

Structure (SMILES)	Potency	viability change, negative = cytotoxic
CC1=C(/C=C/C(C)=C/C=C/C(C)=C/CO)C(C)(C)CCC1	inactive	
NCc1cccc(CN)c1	inactive	
CN(C)c1cccc(O)c1	inactive	
OCC1CCCO1 (configuration not stated)	inactive	
CCCCC(CC)C(=O)OCCOCCOCCOC(=O)C(CC)CCCC (configuration not stated)	inactive	
O=S(=O)(O)CCS	inactive	
Oc1ccc2ccccc2c1	inactive	
Cc1ccc(C(=O)O)o1	inactive	
ClC1=C(Cl)C(Cl)(Cl)C(Cl)=C1Cl	inactive	
OC[C@@H](O)[C@H](O)[C@H](O)[C@@H](O)CO	inactive	
CCOC(=O)/C=C\C(=O)OCC	inactive	
CC1=CC[C@H]2C[C@@H]1C2(C)C	inactive	
O=C(c1ccc(O)cc1)c1ccc(O)cc1O	inactive	
CCc1ccccc1O	inactive	
COCC(C)O (configuration not stated)	inactive	
CC(C)NCC(O)COc1cccc2ccccc12 (configuration not stated)	inactive	
CCCCCCOC(C)=O	inactive	
CC(C)n1c(/C=C/[C@@H](O)C[C@@H](O)CC(=O)O)c(-c2ccc(F)cc2)c2ccccc21	inactive	
c1ccc2ccccc2c1	inactive	

Structure (SMILES)	Potency	viability change, negative = cytotoxic
CC(C)(C)C1CCC(O)CC1 (configuration not stated)	inactive	
Cn1c([N+](=O)[O-])cnc1COC(N)=O	inactive	
CCCCCCCCC	inactive	
Cc1ccc(N)c(S(=O)(=O)O)c1	inactive	
C=C(C)C(=O)OCCCCCC	inactive	
Oc1c(Cl)cc(Cl)c(Cl)c1Cl	inactive	
Cc1cc(O)c2c(c1)C(=O)c1cc(O)cc(O)c1C2=O	inactive and 48.6 µM (active)	
Nc1c(S(=O)(=O)O)cc(Br)c2c1C(=O)c1ccccc1C2=O	inactive and 24.3 µM (active)	
C=C(C)C(=O)OCC(CC)(COC(=O)C(=C)C)COC(=O)C(=C)C	inactive	
Nc1cc(-c2ccncc2)c[nH]c1=O	inactive	
CS(=O)(=O)Nc1ccc([N+](=O)[O-])cc1Oc1ccccc1		-24.3% [at 42.5 µM] (inactive)
CCCCC(CC)COC(=O)CCCCCCCC(=O)OCC(CC)CCCC (configuration not stated)		2.33% (inactive)
CN(C)c1ccc(C(=N)c2ccc(N(C)C)cc2)cc1	48 µM (active) and 46.7 µM (active)	
CCCCCCC(C)(C)S	inactive	
CCOC(=O)C1OC1c1ccccc1 (configuration not stated)	inactive	
Clc1ccc(Cl)c(Cl)c1Cl	inactive	
CNC[C@H](O)[C@@H](O)[C@H](O)[C@H](O)CO	inactive	
C=C(C)C(=O)OCCC[Si](OC)(OC)OC	inactive	
CCCCC(CC)COC(=O)/C=C\C(=O)OCC(CC)CCCC (configuration not stated)	inactive	
